Laboratory results reported in PubChem BioAssay (NCI).
The panel holds about 83,000 compounds, 20% with a hit somewhere; the sample as a whole holds those more often.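 The endpoint reported here, percent growth, reads 100 for growth as untreated, 0 for no net growth and -100 for all cells dead.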 Unmarked numbers belong to inactive results. The source made the active and inactive calls. Rule for the calls: active = growth percent below 10; inactive = the rest.

Legend:
Test in all cases: NCI-60 one-dose screen, 48 h (100 = growth as untreated, 0 = no growth, -100 = all killed)
Conditions in all cases: 10 µM unless noted
NCI-H23 lung = test system: NCI-H23 lung
NCI-H226 lung = test system: NCI-H226 lung
NCI-H322M lung = test system: NCI-H322M lung
NCI-H460 lung = test system: NCI-H460 lung
HOP-92 NSCLC = test system: HOP-92 NSCLC
NCI-H522 lung = test system: NCI-H522 lung
A549/ATCC NSCLC = test system: A549/ATCC NSCLC
786-0 renal = test system: 786-0 renal
DU-145 prostate = test system: DU-145 prostate
K-562 leukemia = test system: K-562 leukemia
MALME-3M melanoma = test system: MALME-3M melanoma
MDA-MB-231 breast = test system: MDA-MB-231 breast
RXF 393 renal = test system: RXF 393 renal
SF-268 CNS = test system: SF-268 CNS
SF-295 CNS = test system: SF-295 CNS
SF-539 CNS = test system: SF-539 CNS
UACC-257 melanoma = test system: UACC-257 melanoma
M14 melanoma = test system: M14 melanoma
HOP-62 NSCLC = test system: HOP-62 NSCLC
COLO 205 colon = test system: COLO 205 colon

| Compound | growth (NCI-H23 lung) | growth (NCI-H226 lung) | growth (NCI-H322M lung) | growth (NCI-H460 lung) | growth (HOP-92 NSCLC) | growth (NCI-H522 lung) | growth (A549/ATCC NSCLC) | growth (786-0 renal) | growth (DU-145 prostate) | growth (K-562 leukemia) | growth (MALME-3M melanoma) | growth (MDA-MB-231 breast) | growth (RXF 393 renal) | growth (SF-268 CNS) | growth (SF-295 CNS) | growth (SF-539 CNS) | growth (UACC-257 melanoma) | growth (M14 melanoma) | growth (HOP-62 NSCLC) [%] | growth (COLO 205 colon) |
| --- | --- | --- | --- | --- | --- | --- | --- | --- | --- | --- | --- | --- | --- | --- | --- | --- | --- | --- | --- | --- |
| NC(N)=N/N=C/c1ccc(Br)cc1 | 56.4% | 72.1% | 98.6% | 14.3% | 49.3% | 40% | 34.6% | -38.3% (active) | 80% | 4.4% (active) | 45% | 38.1% | 70.8% | 62% | 48.3% | 62.2% | 58.6% | 14.6% |  |  |
| COC(=O)[C@]12CC[C@@H](C)[C@H](C)[C@@H]1C1=CC[C@@H]3[C@@]4(C)C(C=O)=C[C@@](C)(CO)C4=CC[C@@]3(C)[C@]1(C)CC2 | 31.7% | 58.5% | 61.3% | 17.5% | 38% |  | 29.1% | 45.2% | 39.9% | 16.4% | 60.1% | 53.2% |  | 48.3% | 24.9% | 29.8% |  | 28.5% | 83.8 |  |
| COC(=O)CCCNC(=O)C(=O)c1c(O)c(O)c(C(C)C)c2cc(C)c(-c3c(C)cc4c(C(C)C)c(O)c(O)c(C(=O)C(=O)NCCCC(=O)OC)c4c3O)c(O)c12 | 11.8% | -17.2% (active) | 29.6% | 0.963% (active) | -0.407% (active) | -38.9% (active) | -6.82% (active) | 4.56% (active) | -0.703% (active) | 6.26% (active) | 19.7% | -16.3% (active) | -6.97% (active) | 8.13% (active) | -7.03% (active) | -1.93% (active) | -21.5% (active) | -20.7% (active) |  |  |
| Cn1cc(-c2ccc3nc(-c4ccc(CC(=O)Nc5cc(C(C)(C)C)no5)cc4)cnc3c2)cn1 | 41.8% [30 µM] | 30.8% [30 µM] | 26.7% [30 µM] | 21.1% [30 µM] | -3.39% [30 µM] (active) | 26.6% [30 µM] | 33.9% [30 µM] | 35.7% [30 µM] | 22.6% [30 µM] | 4.38% [30 µM] (active) | 0.481% [30 µM] (active) | -5.94% [30 µM] (active) |  | 27.4% [30 µM] | 23.2% [30 µM] | 16.3% [30 µM] | 41.9% [30 µM] |  |  | 61.6% [30 µM] |
| C[C@]12CCC(=O)C[C@H]1CC[C@@H]1[C@@H]2CC[C@@]2(C)[C@H]1CC[C@]2(O)C(=O)CO | 107% | 94.2% | 103% | 107% | 93.2% | 89.4% | 122% | 105% | 108% | 114% |  | 99.6% | 108% | 96% | 113% | 103% | 129% |  |  | 100% |
| CN(C)S(=O)(=O)n1cnc([C@@H]2[C@@H]3C(=O)OC[C@@H]3C[C@]23N=CN(Cc2ccccc2)C3=O)c1 | 128% | 110% | 110% | 113% | 110% |  |  | 102% | 111% | 116% | 110% | 112% | 126% | 95.6% | 105% | 98.5% | 116% |  | 95.9 | 118% |
| N#C/C(=C\c1ccc(Br)cc1)n1nnc2ccccc21 | 13.5% | -23.9% (active) | -12.2% (active) | -23.2% (active) | -15% (active) | -6.64% (active) | 18.1% | 5.88% (active) | 14.5% | 14.5% | 24.1% | 0.304% (active) | -15.4% (active) | 23.9% | 16.1% | -3.55% (active) | 13.4% | 10.7% |  |  |
| CC(=O)Nc1ccc(C(=O)/C=C/c2ccccc2)cc1 | 96.1% | 83.5% | 88.9% | 98.3% | 47.8% | 53% | 76.3% | 58.3% | 89.8% | 79.9% | 104% | 93.2% | 97.4% | 85.4% | 104% | 96.6% | 70.3% |  |  | 102% |
| CN1CCC(=C2c3ccccc3C=Cc3ccccc32)CC1 | 83.7% | 96% | 104% | 93.3% | 67% | 39% | 91.1% | 67.5% |  |  | 105% | 8.64% (active) | 51.6% | 79.8% | 88.1% | 87.4% | 81.7% | 91.7% |  |  |
| C=C(C)[C@@H]1CC[C@]2(CO)CC[C@]3(C)[C@H](CC[C@@H]4[C@@]5(C)C=C(C#N)C(=O)C(C)(C)[C@@H]5CC[C@]43C)[C@@H]12 | 16.6% | 25.6% | 21.4% | -7.1% (active) | 8.38% (active) | 24.1% | 12.6% | 14.8% | 18.9% | 7.75% (active) | 32.9% | 15.9% | -61.2% (active) | 25.4% | -2.71% (active) | 20.5% | 4.1% (active) | 15.8% |  |  |
| CCOC(=O)C1=C(C)NC(SCc2nnc(-c3ccc(Cl)cc3)o2)=NC1c1ccc(Cl)cc1Cl (stereo unspecified) | 66% | 79% | 78.9% | 59.2% | 26.4% |  |  | 65.2% | 73.1% |  | 72.8% | 41.7% | 43.4% | 73.8% | 47.2% | 86.4% | 68.1% | 65.2% | 82.5 |  |
| CCn1c(Sc2nnc(NC(C)=O)s2)nc2c1c(=O)n(C)c(=O)n2C | 82.2% | 93.9% | 96.5% | 103% | 77.6% | 93.5% | 98.7% | 99.6% | 99.2% | 95.6% | 99.1% | 96% | 91.2% | 90.8% | 98% | 92.5% | 103% | 91.4% |  |  |
| O=C1c2ccccc2C(=O)c2cc(Cn3cc[n+](Cc4ccc5ccccc5c4)c3)ccc21 | 75.6% | 83.3% | 91% | 94% | 47.8% | 38.9% |  | 98.8% | 115% | 32.5% | 66.5% | 81.4% |  | 72.5% | 94.9% | 84.1% | 56.1% |  |  | 58.6% |
| O=C(NCCN1CCC(O)CC1)c1cc2c(o1)C(=O)c1ccccc1C2=O | -50.9% (active) | -77.5% (active) | -98.6% (active) | -75.9% (active) | -67.4% (active) | -56.3% (active) | -57.7% (active) | -78.3% (active) | -97.6% (active) | 2.8% (active) | -99.2% (active) | -24.6% (active) | -99% (active) | -54.8% (active) | -96.2% (active) | -97.5% (active) | -86.9% (active) | -85.3% (active) |  |  |
| c1ccc([P+](CCCc2n(Cc3ccc4ccccc4c3)c3ccccc3[n+]2Cc2ccc3ccccc3c2)(c2ccccc2)c2ccccc2)cc1 | 44% | 83.5% | 63.8% | 34.8% | 46.3% | 60.2% | 80.2% | 70.8% | 82.1% | 23.7% | 65.2% | 51% |  | 79% | 41.1% | 36.8% | 84% |  |  | 44.7% |
| Cl.Fc1c[c-]c(-c2ccccn2)c(F)c1.[Pt].c1ccc([PH+](c2ccccc2)c2ccccc2[PH+](c2ccccc2)c2ccccc2)cc1 | -84.6% (active) | -70% (active) | -99.4% (active) | -73.2% (active) | -68% (active) | -63% (active) |  | -73.9% (active) | -98.9% (active) | 0.976% (active) | -83.8% (active) | -93.3% (active) | -86.8% (active) | -72.3% (active) | -90.8% (active) | -93.6% (active) | -71.8% (active) | -72.5% (active) |  |  |
| O=C1CSC(c2ccccc2Cl)N1c1nnc(Cn2cnnc2)o1 (stereo unspecified) | 51.7% | 78.8% | 87.1% | 34.2% | 43% |  | 58% | 41.9% | 104% | 8.59% (active) | 28.9% | 68.6% |  | 94.7% | -32.6% (active) | 39.7% |  | 20.4% | 37.3 |  |
